Compounds with a hit are over-represented: about 9.4% of the library has one in this group of screens.
AMA1 RON2 block – AMA1-RON2 (P. falciparum) interaction inhibition. AID 720542. hit rate 0.2% among 360,000. Potency, µM (highest dose often 58.2 µM), inactives show at the top dose activity change, negative = inhibition, hits mostly inhibitors. AlphaScreen AMA1-biotinylated RON2 peptide binding;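 also: 0% = vehicle wells and -100% = peptide control; nearly all actives have a fitted effect of over 45% in size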
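AMA1 (3D7) with his tag at 25 nM final met compounds first, then biotinylated RON2 peptide at 25 nM; detection used donor plus acceptor beads, 10 µg/mL apiece, read by AlphaScreen after 30 min at room temperature.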
Pf growth 48h – P. falciparum growth inhibition at 48 hours (one generation) | Potency, µM (series often up to 28.7 µM), for the others: top-dose activity change, negative = inhibition, actives largely listed as inhibitors | hit rate 5.9% among 310,000 | P. falciparum luciferase growth in erythrocytes, 48 h; also: % is scaled to controls: 0 for no effect and ±100 for the full control effect
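Growth was read as firefly luciferase luminescence after a 48 h, 37 C, 5% CO2 exposure of compounds to reporter-bearing P. falciparum cultures (0.1% parasitemia, 2% hematocrit final) in Albumax-supplemented RPMI 1640.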
SARS PLP yeast – SARS-CoV PLP inhibition in yeast; Potency, µM (titrated, usually from 32.9 µM), without a hit: at the top dose activity, positive = growth rescue, hits mostly activators; S. cerevisiae expressing SARS-CoV PLpro, growth rescue; hit rate 0.19% among 330,000; calls by dose curve; also: 0% is about no effect; nearly all actives have a fitted effect of over 55% in size
Pf growth 96h – inhibits malaria parasite growth, 96 h. P. falciparum luciferase reporter growth, 96 h. Potency, µM (top dose mostly 28.7 µM), for inactives: at the top dose activity change, negative = inhibition, most hits filed as inhibitors. hit rate 6.9% among 320,000; also: % is scaled to controls: 0 for no effect and ±100 for the full control effect
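Plates of compound plus infected erythrocytes (2% hematocrit, 0.05% parasitemia final) incubate 96 hours, 37 C, 5% CO2. Detection reagent added; reduced luminescence from the parasites' luciferase reporter flags inhibition.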
Active calls of the source: *; ? = inconclusive; . = no result given. Unless noted, calls follow the shape of the dose curve; as a rule, active = well fitted curve in the direction sought with a large enough effect; inconclusive = small, poorly fitted or top-dose-only effect, or another doubt; inactive = no such curve, though single readings can be large; an effect the other way counts as inactive or inconclusive. Potency is read from the fitted curve at half-maximal effect.

SMILES	AMA1 RON2 block	Pf growth 48h	SARS PLP yeast	Pf growth 96h
S=C(NC1CCCCC1)N1CCn2cccc2C1c1cccnc1 (stereo not drawn)	-7%	?	-9%	14%
Cc1cccc(C)c1-n1nnnc1C1(C)CCC(=O)N1CC1CCCCC1 (stereo not drawn)	0%	.	.	.
Cc1nc2c(cc1C(=O)N/N=C/c1ccc(O)c(O)c1)c(=O)n(C)c(=O)n2C	-6%	22%	18%	21%
CC(C)(C)c1ccc(-n2ncc3c2CCCC3NC(=O)CN2CCCC2=O)cc1 (stereo not drawn)	16%	18%	0%	13µM*
CC(Oc1ccccc1)C(=O)Nc1nnc(S(=O)(=O)N2CCCCC2)s1 (stereo not drawn)	4%	6%	-16%	?
O=C(NCc1ccccn1)Nc1ccc(Br)cc1Cl	3%	50%	0%	9.3µM*
CCCCCCOC(=O)c1cccnc1	.	-3%	.	-11%
COc1ccc(CCNCc2cc3ccc(C)cc3[nH]c2=O)cc1OC	6%	17%	1%	13µM*
NNC(=O)CSc1c(-c2cccs2)[nH]c2ccccc12	15%	-17%	6%	-10%
COc1ccc(CN(C2CCCC2)S(=O)(=O)c2ccc(-n3cnnn3)c(OC)c2)cc1OC	-3%	15µM*	-3%	?
CCOC(=O)Cn1c2c(c(=N)c3ccccc31)CCC2	-1%	?	0%	0.37µM*
CN(CCCC(=O)Nc1ccccc1F)S(=O)(=O)c1ccc(F)cc1	3%	0%	1%	2%
O=C(NCc1ccc(F)cc1)C(=O)Nc1nc(C23CC4CC(CC(C4)C2)C3)cs1	62%	12µM*	-11%	-29%
Cn1c(C(=O)N2CCCC(C(=O)NCCCSC3CCCCC3)C2)cc2sccc21 (stereo not drawn)	-21%	?	-14%	42%
CC(C)c1ccc(-c2nnn(CCC#N)n2)cc1	9%	56%	-1%	32%
Cn1c(=O)c(NCCc2ccccc2)c2c3c(cccc31)C(=O)c1ccccc1-2	60%	.	-11%	9.3µM*
CSc1cccc(NC(=S)NCCCN2CCN(c3ccc(F)cc3)CC2)c1	-6%	?	-1%	8.3µM*
Cc1c(C(=O)N2CCOCC2)oc2c1C(=O)CC(C)(C)C2	-6%	3%	-1%	12µM*
Cc1cc(SCC(=O)N/N=C/c2ccc(O)c(O)c2O)c(C)cc1Br	28%	13µM*	?	.
CCOC(=O)N1CCN(C(=O)COc2ccccc2OC)CC1	3%	2.3µM*	3%	.
Cc1onc(-c2ccccc2)c1C(=O)NC(=S)NNC(=O)c1cccnc1	68%	22%	5%	?
O=C(Nc1cccc(O)c1)c1cccc(S(=O)(=O)N2CCCC2)c1	5%	-2%	-3%	2%
COc1ccc(NC(=O)N(C)C[C@H]2Oc3c(NS(=O)(=O)c4ccc(F)cc4)cccc3C(=O)N([C@H](C)CO)C[C@@H]2C)cc1	-3%	.	7%	.
COc1cc(Cl)cc(CN2CCC(CCC(=O)NC3CC3)CC2)c1OC	1%	?	-3%	13µM*
CN(C(=O)CSc1ccc(S(=O)(=O)N2CCCCC2)cn1)c1ccccc1	-3%	?	-4%	12µM*
SMILES	AMA1 RON2 block	Pf growth 48h	SARS PLP yeast	Pf growth 96h
COc1ccc(OC)c(/C=C2\SC(N3CCCC(C)C3)=NC2=O)c1 (stereo not drawn)	31%	?	0%	4%
Cc1nc(NC(=O)c2ccccc2)sc1C1(C)CC(c2c(Cl)cccc2Cl)=NO1 (stereo not drawn)	27%	13µM*	-3%	?
CC(C)(C)n1nnnc1C(c1cccnc1)N1CCN(c2cccc(C(F)(F)F)c2)CC1 (stereo not drawn)	-12%	3.7µM*	-21%	-25%
CCOc1ccc(-n2c(Cc3cc(=O)[nH]c(=O)[nH]3)nnc2SC(C)C(=O)OC)cc1 (stereo not drawn)	.	.	3%	9.3µM*
CCOc1ccc(-c2cc(C(=O)N3CCN(C)CC3)c3ccccc3n2)cc1	12%	154%	-3%	.
N#CC1C(=O)NC(=O)C(C#N)C12CCCC(C(F)(F)F)C2 (stereo not drawn)	0%	.	.	.
Cc1ccc(NC(=O)C(c2ccccc2)N2CCN(CC(=O)NC3CC3)CC2)cc1Cl (stereo not drawn)	-7%	5.2µM*	0%	?
COc1cc(C2NC(=O)CCC2[N+](=O)[O-])c(OC)cc1Br (stereo not drawn)	-9%	35%	0%	6.6µM*
CCSc1ncc(Cl)c(C(=O)Nc2ccccc2)n1	0%	3%	26%	8.3µM*
COc1ccccc1N1CCN(C(=O)c2n[nH]c3ccccc23)CC1	-8%	?	1%	?
O=S(=O)(c1ccc2c(c1)OCCO2)N1CCC(c2nc3ccccc3[nH]2)CC1	-4%	?	5%	.
C=CCOC(=O)C(C#N)c1nc2ccccc2nc1N1CCN(c2ccccc2OCC)CC1 (stereo not drawn)	-23%	9.3µM*	12%	9.3µM*
CCOC(=O)C(CCc1ccccc1)NC1CCc2ccccc2N(CC(=O)O)C1=O (stereo not drawn)	.	9.5µM*	.	12µM*
N#CCSc1nnc(Cc2cccs2)n1C1CCCCC1	7%	?	0%	?
CCN(CC)CCNC(=O)c1cc2c(-c3ccc(Cl)cc3)nn(C)c2s1	-4%	.	0%	-26%
COc1ccc(C(c2nnnn2C2CCCC2)N2CCN(c3ccccc3)CC2)cc1 (stereo not drawn)	-3%	9.3µM*	-38%	?
N#CC1=C(N)NC(=S)C(C(N)=O)C1c1ccccc1F (stereo not drawn)	18%	22%	2%	7%
c1csc(-c2nn[nH]n2)c1	39%	6%	1%	?
O=C1/C(=C/c2cccc(Br)c2)SC(=S)N1CCC(=O)N(CCO)c1ccccc1	-20%	-19%	2%	-20%
COc1ccc(NC(=O)C2CCCCN2S(=O)(=O)c2ccc(F)cc2)cc1 (stereo not drawn)	0%	-12%	-13%	0.59µM*
Cc1csc(SCC(=O)NC2CCCC2)n1	12%	-18%	-9%	-15%
COC(=O)C1=C(C)N(c2ccc(OC)cc2)C(C)=C(C(=O)OC)C1c1ccccc1	-5%	1.3µM*	-1%	?
COc1cccc(-c2nn(-c3ccccc3)cc2CN(C)C(C)c2ccncn2)c1 (stereo not drawn)	22%	?	0%	?
C/C=C/c1ccc(OCC(=O)Nc2cc(OC)c(OC)c(OC)c2)c(OC)c1	-8%	-16%	-4%	?
Cc1[nH]c2ccccc2c1C(=O)CCl	-9%	?	2%	10µM*
CCOC(=O)c1ccc(NC(=O)CSc2nnc(Cc3cccs3)n2C)cc1	7%	?	-5%	8.3µM*
CCCCCCCC[n+]1cccc(C(=O)N(CC)CC)c1	-7%	?	-21%	8.3µM*
Cc1cc(N2CCOCC2)ccc1/C=C1\SC(=O)N(C(C)C)C1=O	0%	111%	-2%	203%

High-throughput results (PubChem)
